Measurements: PubChem BioAssay (NCI)
Compounds without any hit were thinned out: in the full panel of roughly 79,000, 15% have a hit. A number with no mark means an inactive call. Activity calls are given as the source filed them. No stated cut-off is given here; in the data, active means growth inhibition above about 70%; inactive means the rest.

Columns and labels:
[1] = NCI Yeast Anticancer Drug Screen. Data for the rad50 strain (AID 155);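 further: 0% = growth of vehicle-only cultures of the same strain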; conditions: S. cerevisiae rad50 strain growth inhibition, active compounds read high
Outline: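 Genetically altered yeast (DNA repair pathway); compound treatment; growth inhibition vs vehicle ctrl.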

[2] = NCI Yeast Anticancer Drug Screen. Data for the mec2-1 strain (AID 157); conditions: S. cerevisiae mec2-1 strain, active compounds read high
Outline: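 Each compound was tested on mec2-1 yeast, a strain altered in DNA damage repair or cell cycle control. Growth inhibition is reported relative to vehicle.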

[3] = NCI Yeast Anticancer Drug Screen. Data for the sgs1 mgt1 strain (AID 161);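 further: 0% = growth of cultures given vehicle only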; conditions: S. cerevisiae sgs1 mgt1 strain, active compounds read high
Outline: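 Test agents were incubated with a DNA-repair-mutant yeast strain. Growth was then read and compared against vehicle-treated controls.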

[4] = NCI Yeast Anticancer Drug Screen. Data for the cln2 rad14 strain (AID 165);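 further: 0% = growth equal to vehicle treated cultures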; conditions: S. cerevisiae cln2 rad14 strain, active compounds read high
Outline: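 Test compounds were added to cln2 rad14 yeast cultures; inhibition of growth was then determined by comparison with vehicle treatment.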

[5] = NCI Yeast Anticancer Drug Screen. Data for the bub3 strain (AID 167); conditions: S. cerevisiae bub3 mutant strain, active compounds read high
Outline: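 Yeast carrying a defined mutation is treated with each compound, and growth is compared with that of vehicle-exposed cells to give inhibition.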

[6] = NCI Yeast Anticancer Drug Screen. Data for the mlh1 rad18 strain (AID 175); conditions: S. cerevisiae mlh1 rad18 strain growth inhibition, active compounds read high
Outline: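 Inhibition values reflect reduced growth of mutant yeast versus vehicle-treated controls following compound exposure; the mutations affect DNA damage repair.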

[7] = at 5.0 µM (retest, dose inferred, filed as 0.5)
[8] = at 50.0 µM (retest, dose inferred, filed as 5.0)

Structure (SMILES)	growth inhibition [1, 7] [%]	growth inhibition [1, 8]	growth inhibition ([1]; at 50.0 µM)	growth inhibition [2, 7] [%]	growth inhibition [2, 8]	growth inhibition ([2]; at 50.0 µM)	growth inhibition [3, 7] [%]	growth inhibition [3, 8]	growth inhibition ([3]; at 50.0 µM)	growth inhibition [4, 7] [%]	growth inhibition [4, 8]	growth inhibition ([4]; at 50.0 µM)	growth inhibition [5, 7] [%]	growth inhibition [5, 8]	growth inhibition ([5]; at 50.0 µM)	growth inhibition [6, 7] [%]	growth inhibition [6, 8]	growth inhibition ([6]; at 50.0 µM)
COc1ccc(/C=C2\SC(=S)N(/C=C(/C#N)C(=O)c3ccc4ccccc4c3)C2=O)cc1OC	-11	98% (active)	97.4% (active)	-18	99% (active)	98.5% (active)	1	98% (active)	97.2% (active)	-13	97% (active)	95.3% (active)	-22	98% (active)	98.6% (active)	5	99% (active)	98.3% (active)
[Cl][Pt+2][Cl].[NH-]c1cc2ccccc2cc1[NH-]	2	0%	64.5%	-34	16%	51.4%	0	1%	69.2%	1	17%	45%	0	14%	20.4%	0	-24%	76.2% (active)
CCCCCCCCC1(C(=O)OCCN(CC)CC)CCCCC1	8	99% (active)	99.8% (active)	0	100% (active)	99.8% (active)	36	99% (active)	99.5% (active)	13	100% (active)	99.8% (active)	22	99% (active)	99.2% (active)	12	98% (active)	99.7% (active)
S=C(NCCc1ccccn1)N/N=C/c1ccccn1	10	99% (active)	76.5% (active)	-1	99% (active)	84.9% (active)	7	98% (active)	88.3% (active)	-3	97% (active)	89.8% (active)	-17	99% (active)	90.4% (active)	28	99% (active)	91.5% (active)
CN(C)C1=NC(N(C)C)=C2C=CC=C12	-3	49%	66.2%	-2	51%	43.8%	-4	34%	33.4%	-3	40%	72.5% (active)	2	73% (active)	82.2% (active)	-6	71% (active)	86.8% (active)
CCC[CH2][Sn]([CH2]CCC)([NH]c1ncnc2[nH]cnc12)[NH]c1ncnc2[nH]cnc12	14	96% (active)	87.8% (active)	14	98% (active)	91.7% (active)	24	94% (active)	85.5% (active)	30	89% (active)	85.2% (active)	14	95% (active)	87.6% (active)	20	98% (active)	86.9% (active)
COc1c(O)cc2c(c1O)C(=O)C1=C(CCCC1)C2=O	-4	63%	47.1%	2	49%	22.2%	4	88% (active)	62.1%	-5	22%	38.9%	11	80% (active)	65%	2	70% (active)	21.3%
C=CCC1(OC(C)=O)CC2C(=O)C(=O)C(C1)N2OC(=O)c1ccccc1 (configuration not stated)	20	95% (active)	99% (active)	13	96% (active)	99.1% (active)	22	99% (active)	99.3% (active)	9	94% (active)	98.3% (active)	-1	93% (active)	98% (active)	10	98% (active)	98.7% (active)
CC(C)=CCC/C(C)=C/CC/C(C)=C/CSc1ccccc1C(=O)O	22	17%	76.3% (active)	10	14%	75.8% (active)	14	10%	54.5%	8	20%	10.2%	18	19%	62.2%	22	18%	41.5%
